Molecules are shown by their SMILES. The campaign covered roughly 340,000 compounds. About 2,300 (0.68%) were called active. The sample as a whole holds a higher share of actives than the screen did. A number with no mark means an inactive call. Rule as the data show it: active = growth rescue above about 28% (passing the limit was not always enough); inconclusive = no clear call, values can overlap the other calls.

This experiment is described as follows: rescue of yeast from PfHsp40 toxicity, primary screen, S. cerevisiae, ATP luminescence (AID 504582).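 Also: yeast W303a lacking pdr1 and pdr3 grown in galactose medium; growth measured after three days at 30 °C.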 The conditions noted are these: S. cerevisiae expressing PfHsp40, growth rescue, at 12.5 µM, stronger effect = higher value.
Turning to `Cc1ccc(OCC(=O)NNC(=S)NCc2ccccc2)cc1`, the growth rescue was -0.289%. With `CCC(CC)NC(=O)/C=C/c1cccc([N+](=O)[O-])c1` the figure was -2.62%.

Consider `C/C(=N\NC(=O)c1ccc(NS(=O)(=O)c2cccs2)cc1)c1ccc2ccccc2c1`, for which the growth rescue was -0.368%. In the case of `Cc1ccc(S(=O)(=O)NCC(=O)N(CC(=O)NC(C)(C)C)Cc2cccs2)cc1` it was -1.96%; in that of `O=S(=O)(O)c1nc2ccccc2n1Cc1ccc(Cl)cc1Cl`, 46.4% (active); in that of `CCOc1ccccc1Oc1cn[nH]c1-c1ccc(OC)cc1O`, 125% (active). In the case of `Cc1ccc(NC(=O)NC(=O)N(C2CCCCC2)S(=O)(=O)c2ccccc2)cc1` it was -1.71%; in that of `COc1ccc2c(c1)OC(O)(C(F)(F)C(F)F)CC2=O` (configuration not stated), 0.213%; in that of `Cc1ccccc1NC(=O)C1CCCN(C(=O)NCc2ccccc2)C1` (configuration not stated), -1.16%.

Take `Cc1cccc(N2CCN(C(=O)CN(C)S(=O)(=O)c3ccc4c(c3)CCC(=O)N4)CC2)c1C`: the growth rescue was -1.62%. In the case of `COC(=O)Cn1cnc2scc(-c3ccc(C)c(C)c3)c2c1=O` it was 151% (active). In the case of `COc1cccc(NC(=O)C2CCCN2C(=O)OCc2ccccc2)c1` (configuration not stated) it was 0.607%; in that of `Cc1ccc(NC(=O)COc2ccc(/C=N\NC(=O)c3cccnc3)cc2)cc1C`, -0.012%. Regarding `CCC(=O)N1CCN(c2ccccc2NC(=O)COc2cccc(C)c2C)CC1`, the growth rescue was 2.68%. With `O=C1NC2(CCCCCC2)C(=O)N1CCS(=O)(=O)Oc1ccccc1` the figure was 0.283%; with `CCc1ccc(NC(=O)c2ccc(Cn3cc([N+](=O)[O-])cn3)cc2)cc1`, -0.255%.

For `COc1ccc(CS(=O)/C(Cl)=C(/Cl)C(=O)Nc2ccc(OC)nc2)cc1` (configuration not stated), the growth rescue is 81.6% (active). In the case of `O=C(CSc1nc(C2CC2)nc2ccccc12)Nc1ccc2c(c1)OCCO2` it was 0.157%. With `Nc1cc(N)nc(SCC(=O)Nc2cccc(S(=O)(=O)N3CCCCC3)c2)n1` the figure was 0.009%.

Consider `CC(=O)c1cccc(-c2ccc(CN3C(CC(C)C)C(=O)N(Cc4cn(CC5CCCCC5)nn4)CCS3(=O)=O)cc2)c1` (configuration not stated), for which the growth rescue was 0.3%. With `O=c1c(/C=N/O)coc2ccc(Cl)cc12` the figure was 412% (active); with `O=[N+]([O-])/C=C1\CCCCCN1`, 0.302%; with `Cc1cc(S(=O)(=O)NC2CCCC2)ccc1-n1cnnn1`, 0.47%. In the case of `CC(C)c1ccc(Nc2nnc(SCC(=O)c3nnc(-c4ccccc4)o3)s2)cc1` it was 200% (active). With `CCc1ccccc1N(CC(=O)N1CCN(c2ccccc2F)CC1)S(C)(=O)=O`, the growth rescue was 0.191%. In the case of `O=C(CCc1nc2sc3c(c2c(=O)[nH]1)CCCC3)NCC(=O)Nc1ccccc1Br` it was -1.97%; in that of `Cc1ccc(N2C(=O)C3N=NN(CC(=O)N4N=C(c5cccc6ccccc56)CC4c4ccccc4)C3C2=O)cc1` (configuration not stated), -1.11%. In the case of `CC(=O)OCc1cc(=O)n(C)c(=O)n1C` it was -0.117%. In the case of `CCOC(=O)CCNC(=O)N1CCCC(C(=O)c2ccccc2SC)C1` (configuration not stated) it was -0.934%. With `CC(C)(C)NC(=O)C(c1ccc(Cl)cc1)N(CCO)C(=O)c1snc(C(N)=O)c1N` (configuration not stated), the growth rescue was -0.519%. In the case of `CCCCCN1CC(O)=C(c2ccccc2)C1=N` it was 1.8%. In the case of `CCCCCCCCn1c2c(c(=N)c3c1CCC3)CCCC2` it was -1.32%; in that of `COC(=O)Cc1cc(=O)n(-c2nc3ccccc3s2)[nH]1`, 103% (active).

As for `COc1ccc(NS(=O)(=O)c2ccc(NC(=S)NC(=O)/C=C/c3ccc(C)cc3)cc2)nn1`, the growth rescue was -1.55%. In the case of `CC12CCC(=O)N1C(C(=O)NCCN1C(=O)S/C(=C\c3ccccc3F)C1=O)CS2` (configuration not stated) it was -1.34%. For the molecule `CCc1cc(C(N)=O)c(NC(=O)c2ccc(OC)cc2)s1`, the growth rescue was 648% (active).

For the molecule `Cc1nc2ccccn2c1C(=O)NN=C1CCN(C)CC1`, the growth rescue is -0.557%. With `CCN(CC)C(=O)COc1coc(CN2CCN(Cc3ccccc3)CC2)cc1=O`, the growth rescue is -0.869%. With `COc1ccccc1/C=C1\SC(=O)N(CCC(=O)N(C)C2CCS(=O)(=O)C2)C1=O` (configuration not stated) the figure was -0.442%; with `CC1(C)C2CCC1(C)C(OC(=O)CCn1ccnc1)C2` (configuration not stated), -1.93%. With `Cc1c(Cl)c([N+](=O)[O-])nn1Cc1ccc(C(=O)N/N=C\c2cc(Cl)ccc2O)o1` the figure was 29.8% (active); with `COc1ccc(OC(C)C(=O)Nc2cccnc2)cc1` (configuration not stated), -0.665%; with `CCc1ccc(NC(=O)NC(C)c2ccc3c(c2)OCO3)cc1` (configuration not stated), 1.14%. With `CCCCNc1nc2c(c(=O)n(C)c(=O)n2C)n1Cc1cccc(OC)c1` the figure was 0.511%. For `CC/C(=N\NC(=O)c1ccccc1Cl)c1ccc(Br)s1`, the growth rescue was -0.619%. With `CC1(C)CN(c2ccc(-c3ccnc4ncnn34)cc2)C1=O` the figure was -1.84%; with `CCCC(C(=O)n1nc(C)cc1C)C(NS(=O)(=O)c1ccc(C)cc1)c1ccccc1` (configuration not stated), 5.61%. As for `Nc1ccc(C(=O)Nc2ccccc2N)cc1`, the growth rescue is 0.192%. With `CSc1nccc(NC(=O)c2ccc(C(C)(C)C)cc2)n1` the figure was 733% (active); with `Cn1nccc1NC(=O)Nc1ccc(OC(F)(F)F)cc1`, -0.0415%; with `COc1ccc(NS(=O)(=O)c2cc(NC(=O)c3ccc(S(=O)(=O)N(C)C)cc3)ccc2N2CCOCC2)cc1`, 0.23%. Regarding `O=S(=O)(NC1CCCCC1N1CCCCC1)c1ccc(Cl)cc1` (configuration not stated), the growth rescue is 1.55%. Consider `CCOC(=O)c1c(NC(=O)NC(C)(C)C)sc2c1CCN(C)C2`, for which the growth rescue is -1.54%.

In the case of `COC(=O)C(C(=O)Nc1cccc(C)n1)C1CCCCCC1` (configuration not stated), the growth rescue was -0.474%. In the case of `Cc1cc(C(=O)CC#N)c(C)n1CC(F)(F)F` it was 0.147%. In the case of `CCOC(=O)C(C)Oc1cccc2c(=O)n(CC(=O)N3CCc4ccccc43)ccc12` (configuration not stated) it was 92.2% (active). With `C/C(=N/Nc1nc(-c2ccccc2)c(CC(=O)O)s1)c1ccccc1`, the growth rescue is -0.261%.

Take `C=CCc1ccc(OCC(O)CN2CCN(Cc3ccccc3)CC2)c(OC)c1` (configuration not stated): the growth rescue is -0.721%. In the case of `CCOc1ccc(NS(=O)(=O)c2ccc(C)c(C(N)=O)c2)cc1` it was -1.27%; in that of `O=C(O)c1cc2c(cc1NC(=O)c1c(F)cccc1Cl)OCCCO2`, -1.32%; in that of `CN(Cc1ccc(F)cc1)C(=O)CN1C(=O)c2ccccc2S1(=O)=O`, -1.04%. In the case of `COc1ccc(NC(=O)N2CCCC2C(=O)NCc2ccccc2Cl)cc1` (configuration not stated) it was -2.16%. With `O=C(NCCCn1ccnc1)c1cc(-c2ccccc2)on1` the figure was -0.876%; with `O=C(CSc1ccccn1)N1CCN(S(=O)(=O)c2ccc(Cl)cc2)CC1`, -0.63%; with `O=S(=O)(NC1CC2CCC1C2)c1ccc(Cl)cc1` (configuration not stated), 74.5% (active). On to `CCOC(=O)Nc1ccc2c(c1)N(C(=O)CCCl)c1ccccc1[S@]2=O`, for which the growth rescue was 1.15%. With `Cc1onc(-c2ccccc2)c1C(=O)N=C(N)c1ccc(Cl)cc1` the figure was -1%.

As for `CCOc1ccc(NC(=O)C2CCN(C(=O)N3CCOc4ccccc43)CC2)cc1`, the growth rescue was 2.49%. Regarding `CCOc1ccc(NC(=O)N2CC=C(n3c(=O)[nH]c4ccccc43)CC2)cc1`, the growth rescue was -0.78%. As for `Cc1cccc(-c2nc(Nc3ccc(O)cc3)c3ccccc3n2)c1`, the growth rescue was 101% (active). Turning to `O=C(NCCc1ccccc1)Oc1ccc(Cl)cc1`, the growth rescue was -0.082%. In the case of `O=C(CSc1ccc(-c2ccccn2)nn1)Nc1ccccc1` it was 379% (active); in that of `Cc1csc(NC(=S)Nc2cccc(Cl)c2)n1`, 118% (active). In the case of `COc1ccc(CCNC(=O)COC(=O)c2cnc(Cl)c(Cl)c2)cc1` it was -2.56%; in that of `COc1ccc(NC(=O)N2CCCC(c3nc(-c4ccc(F)cc4)no3)C2)cc1` (configuration not stated), 0.883%; in that of `Cc1cccc(CCNS(=O)(=O)c2ccc(S(=O)(=O)NC3CCCC3)cc2)c1`, 0.473%. In the case of `O=C(Nc1nnc(-c2ccc(Cl)cc2)o1)c1ccccc1Br` it was 92.7% (active); in that of `CNC(=S)N1CCC(NC(=O)C(Cc2ccc(F)cc2)NC(C)=O)CC1` (configuration not stated), -1.81%; in that of `CC[C@]1(O)C[C@@H]2CN(CCc3c([nH]c4ccccc34)[C@@](C(=O)OC)(c3cc4c(cc3OC)N(C)[C@H]3[C@@](O)(C(=O)OC)[C@H](OC(C)=O)[C@]5(CC)C=CCN6CC[C@]43[C@@H]65)C2)C1`, -2.2%.

For `CN(C)C=NC(=O)c1cccn1-c1ncc(C(F)(F)F)cc1Cl`, the growth rescue was -0.737%. With `COc1cccc(Oc2ccc(N)cc2)c1` the figure was 1.74%; with `O=C(Nc1ccc(OC(F)(F)F)cc1)c1ccc2c(c1)no[n+]2[O-]`, 178% (active); with `CCCNC(=O)CCc1c(C)nc2c(c(C)nn2-c2ccc(C)cc2)c1C`, 1.12%.

On to `Clc1ccccc1-c1cc(COc2ccc3ccccc3c2)no1`, for which the growth rescue is -0.819%. With `COc1ccc(-c2cc(=O)oc3cc(OC(C)C(=O)Nc4ccc(CN5CCOCC5)cc4)ccc23)cc1` (configuration not stated) the figure was 0.401%; with `O=C(O)c1c(NC(=O)N2CCCC2)sc2c1CCCC2`, 232% (active); with `COc1ccccc1C(=O)NN1C(=O)C2C3C=CC(O3)C2C1=O` (configuration not stated), 0.742%.
